The sample as a whole holds a higher share of hits than the screen did.
Pf Dd2 inh – inhibitors of Plasmodium falciparum Dd2 growth | P. falciparum Dd2 growth, SYBR Green, 72 h | Potency, µM (titrated, usually from 28.9 µM), for inactives: top-dose activity, negative = inhibition, actives largely listed as inhibitors | AID 1347417 | hit rate 4.3% among 120,000; active means well fitted inhibition curve with a large enough effect;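 further: plate controls were DMSO vehicle for no effect and reference drug for full effect; nearly all actives have a fitted effect of over 65% in size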
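Readout: SYBR Green fluorescence, 485 nm excitation, 535 nm emission, after ~16 h lysis at 37C. Before that, Dd2-infected red cells (2.5% hematocrit) grew 72 h with compound, 29 uM top final concentration.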
An asterisk follows results filed as active; i = inactive; ! = not confirmed by another sample; [ ] = remark or other dose. Potency means the concentration at half of the fitted maximal effect.

SMILES | Pf Dd2 inh
COC[C@H]1CCCN1C(=O)CC[C@@H]1CNC(=O)[C@@H]2C[C@H](NC(=O)c3ccccc3)CN12 | -9.0%[44.1 µM]
O=C1CCN(S(=O)(=O)c2ccccc2)CCCC(C(=O)NCCc2ccccc2)CCN1 (stereo not given) | -1.1%
O=C(CCCCCn1c(=O)[nH]c2ccccc2c1=O)NCc1ccccc1 | 10µM*
CCOc1ccccc1NC(=O)C(=O)c1cc(C)n(-c2cccc(C)c2C)c1C | 7.08µM*
COc1ccc2c(c1)OCC(CNC(=O)c1cc(-c3ccncc3)n[nH]1)C2 (stereo not given) | 12.6µM*
Cc1ccc(S(=O)(=O)c2nc(-c3ccco3)oc2SCC(C)C)cc1 | 7.0%
Cc1cccc(OCC2(CNCc3ccccn3)C[C@@H](O)[C@@H](O)C2)n1 (stereo not given in full) | -16.7%
CC(C)C[C@@H]1N[C@H](C(=O)NCC2CC2)Cc2cn(Cc3cccnc3)c3cccc1c23 | -37.7%[44.1 µM]
Fc1ccc(Cc2nc3nccc(-c4ccc5c(c4)OCCCO5)n3n2)cc1 | 14.1µM*
CCN1c2cc(C(=O)NC3CCCCC3)ccc2C(=O)N2CCCCC21 (stereo not given) | i
CN1CCC(OC2CCN(C(=O)c3ccc(Br)o3)CC2)CC1 | 121.9%
COc1cccc(-c2cc(-c3c(C)noc3C)cc3c2C(=O)N(C)C3=O)c1OC | i
COC(=O)c1cccc(NC(=S)N[C@H]2CO[C@H]3[C@@H]2OC[C@@H]3n2nnnc2Oc2cccc(N3CCOCC3)c2)c1 | -6.9%
O=C(c1cc(F)ccc1F)N1CCN(c2nnc3ccc(Cl)cn23)CC1 | i
CCn1ncc(N2CCC(NC(=O)CC3CCCC3)CC2)cc1=O | 3.1%
Cc1sc2ccn(CC(C)C)c(=O)c2c1C(=O)N1CCC(C)CC1 | -12.4%
NC(=O)c1nnn([C@H]2CCN3C(=O)[C@@H](Cc4ccccc4)NC(=O)[C@@H]3C2)c1C(N)=O | 8.9%[44.1 µM]
Fc1ccc(-c2noc(-c3ncn4c3COC(c3ccccc3Cl)C4)n2)cc1 (stereo not given) | -20.7%
O=C(Cn1ncc2c3ccccc3n(Cc3ccc(Cl)cc3)c2c1=O)NCCCc1ccccc1 | 33.8%[0.594 µM]
CN1CCN(c2cc(=O)c3ccnc(Nc4ccc(F)c(Cl)c4)c3o2)CC1 | -22.7%[44.1 µM]
O=C(c1ccccc1)N1CCC2(CC(c3cccc(C(F)(F)F)c3)=NO2)C1 (stereo not given) | -8.8%
c1ccc2oc([C@H]3CCN(C4CCOCC4)C3)nc2c1 | i
COc1cc(OC)cc(C(=O)N2C[C@@H](F)C[C@H]2C(=O)N2CCCCC2)c1 | 23.7%
C#CCN(C)C(=O)C[C@@H]1c2nc(NC(=O)COC)sc2C[C@@H]2[C@](C)(CO)[C@H](O)CC[C@]21C | 0.9%
Cc1ccc(NCc2cccn2-c2nnc(N3CCC(C(=O)NCc4ccc(OC(C)C)cc4)CC3)s2)cc1 | -28.2%
SMILES | Pf Dd2 inh
O=C(Cc1ccccc1Cl)N1CCC(c2n[nH]c(=O)n2-c2ccccc2)CC1 | i
O=C(NC1CCc2nnc(C3CC3)n2CC1)c1ccoc1 (stereo not given) | i
Cc1cccc(S(=O)(=O)c2cn(Cc3ccc(F)cc3)c3cc(N4CCOCC4)c(F)cc3c2=O)c1 | 6.31µM*
O=C1Cc2c(-c3ccccc3)n[nH]c2CN1CCOc1ccccc1 | -21.4%[44.1 µM]
COc1ccccc1NC(=O)C1=C(C)Nc2c(C(=O)Nc3ccc(F)cc3)cnn2C1c1ccc(Cl)cc1 (stereo not given) | 8.91µM*
COC(C(=O)Nc1ccnn1C1CCN(C(=O)C2CCC2)CC1)c1ccccc1 (stereo not given) | -2.0%
Cc1cc(=O)n(CC(=O)NCc2ccc(F)cc2)c(N2CCc3ccccc3C2)n1 | i
O=C(Nc1nccs1)C1CC(=O)N(c2n[nH]c3cc(Br)ccc23)C1 (stereo not given) | -16.0%
O=C(COc1ccc(F)cc1)N1CCC2(CC1)CN(C1CCC1)CC2CO (stereo not given) | i
COc1ccccc1-c1nc2cc(NC(=O)c3ccccc3Cl)ccc2o1 | 1.2%
COC(=O)c1ccccc1N(C)S(=O)(=O)c1cc2c3c(c1)CC(=O)N3CCC2 | 7.94µM*
O=C(O)c1ccc(-c2nnc3ccc(NC(=O)C4CCC4)cn23)cc1 | -11.1%
COCCN1C(=O)c2ccccc2C(C(=O)Nc2cc(Cl)ccc2OC)C12CCCC2 (stereo not given) | -19.8%
O=C(NCc1ccnc2[nH]ccc12)c1ccc2ccccc2n1 | 1.2%[44.1 µM]
COCCN1C(=O)c2ccccc2C(C(=O)N2CCSCC2)C12CCCC2 (stereo not given) | 2.5%
O=C(Nc1ccc2c(c1)CCC2)C1CCN(C(=O)c2ncn3c2COC(c2ccc(F)cc2)C3)CC1 (stereo not given) | i
c1cnc2[nH]cc(-c3nc4ccncc4[nH]3)c2c1 | 10µM*!
COc1ccc(CCNC(=O)c2ccc(Nc3nc4ccccc4n4nnnc34)cc2)cc1OC | 8.91µM*
Cc1ccc(-c2noc(-c3ccccc3NC(=O)C3CC(=O)N(c4ccc(C)cc4)C3)n2)cc1 (stereo not given) | 1.41µM*
CCOc1ccccc1CN1CCNC(=O)C1CC(=O)N1CCCOCC1 (stereo not given) | -10.6%
COc1ccc(F)cc1S(=O)(=O)N1C[C@@H](C(N)=O)[C@H](C2CCN(C)CC2)C1 | 12.9%
O=C(O)c1ccc2c(c1)N(Cc1ccc(F)cc1Cl)C(=O)c1ccccc1S2 | i
Cn1cccc1CN1CCC2CC(=O)NCCC2C1 (stereo not given) | 5.4%[44.1 µM]
O=C(NC1CCN(c2cc(-c3cccs3)[nH]n2)C1)c1ccccc1Br (stereo not given) | i
Cc1ccccc1OCCn1cc(C(=O)C2CCCCC2)c2ccccc21 | -8.8%
O=C(O)c1ccc(-c2ncc3cnc(-c4cccc(F)c4)cn23)cc1 | i

Assay outcomes: PubChem BioAssay, National Center for Advancing Translational Sciences (NCATS)
